DRD3 agonist = activates the human D3 dopamine receptor; P35462; D3R DiscoveRx beta-arrestin cells, luminescence, 90 min; max activation, %; 0.58% of 410,000 active; in the data active means max activation above about 30%; further: 0% is about no effect
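Agonist mode: compounds and dopamine controls were applied to plated cells for 90 min at 37 degrees C after an overnight attachment at 1500 cells/well. Luminescent read-out followed 30 - 60 minutes at room temperature with DiscoveRx detection reagent.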
IL-1B inflam inh = blocks inflammasome-driven IL-1 beta release | THP-1 LPS/ATP IL-1B secretion, AlphaLISA, 16 h; hits give low values | activity change, % at 57.5 µM | 4.7% of 360,000 active; in the data active means activity change below about -50%; inconclusive means mostly about -30% to -49%; further: on the % scale 0 is the no-effect control and ±100 the full control effect
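THP-1 cells pretreated 1 hr with compounds (up to 57.5 uM final), then stimulated with LPS (250 ng/mL final) plus ATP (1.25 mM final); secreted IL-1B measured by AlphaLISA after 16 hr, decreased signal indicating inhibition.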
DRD3 antagonist = blocks the human D3 dopamine receptor | P35462 | D3R cells, DiscoveRx beta-arrestin luminescence, antagonist mode; hits give low values | max response, negative = inhibition, % | 2.5% of 360,000 active; in the data active means max response below about -50%; inconclusive means no clear call, values can overlap the other calls; further: on the % scale 0 is the no-effect control and ±100 the full control effect
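Cells plated overnight at 1500 cells/well, then exposed to library compounds with dopamine controls for 90 minutes at 37 degrees C. DiscoveRx reagent added for 30–60 minutes at room temperature; luminescence read, quantitative HTS format.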
ClpP mod = qHTS Assay for Activators of ClpP | ATP-dependent Clp protease proteolytic subunit (Bacillus subtilis (strain 168)), P80244 | purified B. subtilis ClpP, FRET peptide cleavage, 20 min | Potency, µM (top dose mostly 57.5 µM), without a hit: at the highest dose activity change, negative = active | 1.9% of 340,000 active; active means well fitted falling curve with a large enough effect; inconclusive means small, poorly fitted or top-dose-only effect; inactive means no such curve, though single readings can be large or run the other way; further: potency means the concentration at half of the fitted maximal effect; the source files actives as falling curves though it sought activators and does not explain the sign; nearly all actives have a fitted effect of over 65% in size
Target sequence (P80244 whole entry, looked up): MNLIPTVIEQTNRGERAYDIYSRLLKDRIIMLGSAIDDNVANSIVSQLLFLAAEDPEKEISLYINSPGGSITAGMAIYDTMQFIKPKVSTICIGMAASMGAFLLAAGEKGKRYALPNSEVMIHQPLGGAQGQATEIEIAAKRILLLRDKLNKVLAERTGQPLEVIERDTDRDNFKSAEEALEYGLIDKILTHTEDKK
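Buffer: 100 mM Tris/HCl pH8, 100 mM KCl, 0.05% low protease BSA, 2.5% glycerol, 0.01% Tween-20. ClpP 10 microg/mL final; 20 min RT; delta FRET normalized to ADEP and DMSO controls.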
DT40 TDP1 no CPT = qHTS for Inhibitors of human tyrosyl-DNA phosphodiesterase 1 (TDP1): qHTS in cells in absence of CPT | DT40 Tdp1-/- hTDP1 cells, no CPT, ATP luminescence, 48 h | Potency, µM (top dose mostly 46.2 µM), inactives show top-dose activity change, negative = growth inhibition, actives largely listed as inhibitors | 15% of 420,000 active; further: potency means the concentration at half of the fitted maximal effect; on the % scale 0 is the no-effect control and ±100 the full control effect; nearly all actives have a fitted effect of over 55% in size
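Compound effects on proliferation are scored in DT40 Tdp1-/-;hTDP1 cells in the absence of CPT. ATP levels (CellTiter-Glo luminescence) are recorded after a ≥48 hr, 37 °C incubation.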
TDP1 cell CPT = DT40-hTDP1 cell growth loss with CPT. Potency, µM (doses to about 46.2 µM), without a hit: at the top dose activity change, negative = growth inhibition, usual class: inhibitors. chicken DT40 Tdp1-/-;hTDP1 cells + 20 nM CPT, ATP luminescence, 48 h. AID 686979. 12% of 420,000 active; further: potency means the concentration at half of the fitted maximal effect; on the % scale 0 is the no-effect control and ±100 the full control effect; nearly all actives have a fitted effect of over 55% in size
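Cell growth measured by CellTiter-Glo luminescence after a minimum 48 h, 37 C compound exposure with 20 nM CPT in Tdp1-knockout DT40 cells stably expressing hTDP1, seeded 400/well; qHTS titration format.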
* hit, by the source's call; ? = inconclusive; . = no result given. An excerpt weighted towards active compounds, which were near 21% of everything screened. Unless noted, the call rests on the fitted dose curve; in most records, active means well fitted inhibition curve with a large enough effect; inconclusive means small, poorly fitted or top-dose-only effect; inactive means flat fitted curve, though single readings scatter.

SMILES | DRD3 agonist | IL-1B inflam inh | DRD3 antagonist | ClpP mod | DT40 TDP1 no CPT | TDP1 cell CPT
O=C(O)C(=O)Nc1cccc(-c2nn[nH]n2)c1 | -26.8 | . | . | . | -5.3% | -1.3%
CCN1C[C@@H]2[C@@H]3C(=O)N(C)C(=O)[C@@H]3[C@](C)(C1=O)N2C(=O)c1ccc(Br)cc1 | 11.5 | 17.1 | -6.2 | 0.5% | -21.2% | -6.6%
CNC(=O)/C(C#N)=C\c1cc(C)n(-c2ccc(N3CCOCC3)cc2)c1C | 3.5 | 15.8 | -8.0 | . | ? | ?
COC(=O)c1ccc(CSc2nnc(-c3c[nH]c4ccccc34)n2-c2ccccc2)cc1 | 2.0 | ? | -6.9 | -0.7% | 16.4µM* | 20.6µM*
COc1ccc(N2CC(NC(=O)COc3ccc4ccccc4c3)CC2=O)cc1OC (stereo not drawn) | 8.9 | . | . | 0.4% | -22.8% | -27.0%
COc1ccccc1N(CC(O)CN1C(C)CCCC1C)S(=O)(=O)c1ccccc1 (stereo not drawn) | -2.1 | -2.8 | -6.8 | -0.1% | -17.7% | 3.2%
Cc1ccc(CN2c3ccccc3-c3nc(SCC(=O)Nc4c(C)cc(C)cc4C)ncc3S2(=O)=O)cc1 | 7.8 | . | . | -0.4% | ? | ?
O=S(=O)(c1cc(Cl)cc(Cl)c1)N1CCN(c2nc(-c3cccs3)nc3ccccc23)CC1 | . | . | . | 4.3% | ? | -26.6%
CCC1CCCCN1C/C=C/c1ccccc1[N+](=O)[O-] (stereo not drawn) | -26.7 | 0.3 | -55.2* | -0.1% | -16.5% | -18.7%
Cc1ccc(NC2CCCN(C(=O)c3cn(C)c4ccccc34)C2)cc1C (stereo not drawn) | 5.4 | 4.4 | 4.1 | -14.4% | ? | ?
C[C@@H]1CCCCO[C@H](CN(C)Cc2ccc3c(c2)OCO3)[C@@H](C)CN([C@H](C)CO)C(=O)c2cc(NC(=O)c3ccccc3)ccc2O1 | 4.7 | ? | 19.3 | -0.4% | 14.6µM* | 20.6µM*
COc1cccc(CSc2nc3n(n2)C(CC(C)C)C(C(=O)Nc2ccccc2OC)=C(C)N3)c1 (stereo not drawn) | 1.4 | . | . | -17.2% | 13µM* | 18.4µM*
CCC(=O)c1ccc(OCC(O)CN2CCOCC2)cc1 (stereo not drawn) | 0.5 | 15.3 | 12.7 | -0.8% | -8.1% | 15.4%
O=C(CN1CCN(CC(=O)Nc2ccccc2Cl)CC1)Nc1ccc2c(c1)OCCO2 | -0.4 | -8.4 | 7.1 | 4.3% | 23.1µM* | ?
Cc1cc(Cl)ccc1NC(=O)CN1C(=O)NC2(CCCc3ccccc32)C1=O (stereo not drawn) | -7.9 | -7.4 | -2.4 | 0.3% | ? | ?
COc1ccc(N2CC(NC(=O)/C=C\c3ccc(OC)c(OC)c3)CC2=O)cc1 (stereo not drawn) | -41.1 | . | . | 31.6µM* | -5.4% | -13.0%
O=C(CCC1N=C2c3ccccc3N=C(SCc3ccccc3Cl)N2C1=O)N1CCN(c2ccccc2)CC1 (stereo not drawn) | -7.5 | . | . | 10.9% | 20.6µM* | ?
CCc1ccc(Nc2n[n+](-c3ccccc3)c(-c3ccc(OC)c(Br)c3)s2)cc1 | -33.9 | ? | -22.5 | 1.6% | ? | 16.4µM*
Cc1nnc(N2CCCC(C(=O)NCc3ccc(OC(C)C)cc3)C2)c2nn(-c3ccccc3)c(C)c12 (stereo not drawn) | 0.4 | ? | 28.1 | 3.7% | ? | ?
Cc1ccc(-c2nnc(-c3cccnc3)o2)cc1 | -1.9 | ? | -19.8 | 3.7% | 6.2% | -19.5%

Source: PubChem BioAssay
